# From publication PMC7862700, “An all-to-all approach to the identification of sequence-specific readers for epigenetic DNA modifications on cytosine”
# Key:
# Assay in all cases: DAPPL (digital affinity profiling via proximity ligation, sequencing); 10 mM Tris-HCl pH 7.5, 50 mM NaCl, 1 mM DTT, 4% glycerol, room temperature, 30 min; GST-TFs on glutathione beads, 16-mer random dsDNA library, 0.1% formaldehyde crosslink after washing; high values mean tight binding
# [1] = molecular target: T1, FEV (Homo sapiens, UniProt Q99581 1-238); details: protein: recombinant; tags: N-terminal GST; dsDNA, one strand shown
# T1 sequence: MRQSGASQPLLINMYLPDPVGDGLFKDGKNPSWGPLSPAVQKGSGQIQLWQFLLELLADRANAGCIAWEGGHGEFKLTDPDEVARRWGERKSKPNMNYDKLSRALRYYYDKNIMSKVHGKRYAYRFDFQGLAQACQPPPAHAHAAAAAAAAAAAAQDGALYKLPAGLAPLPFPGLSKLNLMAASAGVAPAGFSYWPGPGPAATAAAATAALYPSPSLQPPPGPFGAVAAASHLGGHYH
# Outline: (§1)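 Beads coated with glutathione captured GST-fused human transcription factors that had been expressed in yeast, and the factors were then given DNA barcodes and pooled with a tag-only sample. The pools were incubated with 200 nmole of a random double-stranded 16-mer DNA library in Tris/NaCl/DTT/glycerol buffer for 30 min at room temperature, washed, crosslinked with 0.1% formaldehyde and proximity-ligated with BsaI/T4 ligase at 37 °C for 1 h. PCR amplification and Illumina NextSeq500 sequencing came last. Binding signal is each hexamer's read frequency for a factor divided by its frequency for the tag-only sample.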
# [2] = molecular target: ETV5 (Homo sapiens, UniProt P41161 1-510); details: protein: recombinant; tags: N-terminal GST; dsDNA, one strand shown
# ETV5, sequence (P41161 whole entry): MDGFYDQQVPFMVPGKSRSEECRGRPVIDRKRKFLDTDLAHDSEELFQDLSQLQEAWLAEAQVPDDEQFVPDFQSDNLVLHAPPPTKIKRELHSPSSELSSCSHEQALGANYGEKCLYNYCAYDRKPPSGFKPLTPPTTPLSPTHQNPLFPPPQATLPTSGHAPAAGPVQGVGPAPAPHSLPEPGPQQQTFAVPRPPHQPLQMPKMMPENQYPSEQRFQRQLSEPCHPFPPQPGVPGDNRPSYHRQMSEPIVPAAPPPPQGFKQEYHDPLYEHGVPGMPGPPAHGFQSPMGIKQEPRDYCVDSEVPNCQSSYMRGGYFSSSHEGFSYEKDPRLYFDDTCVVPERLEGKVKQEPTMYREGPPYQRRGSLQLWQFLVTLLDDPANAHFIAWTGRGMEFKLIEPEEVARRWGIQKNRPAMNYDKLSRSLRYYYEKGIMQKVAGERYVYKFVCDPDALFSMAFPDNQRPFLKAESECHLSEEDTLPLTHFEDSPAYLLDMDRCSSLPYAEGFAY
# Outline: as §1
# [3] = molecular target: HSF1 (Homo sapiens, UniProt Q00613 1-529); details: protein: recombinant; tags: N-terminal GST; chain copies: 3; dsDNA, one strand shown
# HSF1, sequence (Q00613 whole entry): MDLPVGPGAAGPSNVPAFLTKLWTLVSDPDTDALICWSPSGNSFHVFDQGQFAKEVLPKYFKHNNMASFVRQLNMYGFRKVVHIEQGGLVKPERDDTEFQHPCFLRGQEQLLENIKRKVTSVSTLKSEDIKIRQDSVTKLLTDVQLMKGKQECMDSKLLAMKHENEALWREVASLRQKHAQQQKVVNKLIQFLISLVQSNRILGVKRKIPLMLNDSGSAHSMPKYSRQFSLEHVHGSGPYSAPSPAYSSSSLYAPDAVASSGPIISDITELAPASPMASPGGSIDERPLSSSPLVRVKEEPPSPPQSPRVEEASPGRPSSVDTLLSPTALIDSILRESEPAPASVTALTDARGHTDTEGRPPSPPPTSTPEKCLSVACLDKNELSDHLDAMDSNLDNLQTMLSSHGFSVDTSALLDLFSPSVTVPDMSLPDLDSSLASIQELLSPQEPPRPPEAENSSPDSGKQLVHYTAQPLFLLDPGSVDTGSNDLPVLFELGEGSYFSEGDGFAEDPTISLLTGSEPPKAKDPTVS
# Outline: as §1
# [4] = molecular target: T2, SPIC (Homo sapiens, UniProt Q8N5J4 1-248); details: protein: recombinant; tags: N-terminal GST; dsDNA, one strand shown
# T2 sequence: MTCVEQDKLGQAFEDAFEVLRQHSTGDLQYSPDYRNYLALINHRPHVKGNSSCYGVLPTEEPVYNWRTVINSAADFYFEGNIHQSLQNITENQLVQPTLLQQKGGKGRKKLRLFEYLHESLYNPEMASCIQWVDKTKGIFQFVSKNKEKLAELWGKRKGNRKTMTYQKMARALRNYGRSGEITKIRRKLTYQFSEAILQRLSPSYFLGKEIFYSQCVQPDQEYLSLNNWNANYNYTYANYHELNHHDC
# Outline: as §1
# [5] = molecular target: ELF4 (Homo sapiens, UniProt Q99607 1-663); details: protein: recombinant; tags: N-terminal GST; dsDNA, one strand shown
# ELF4, sequence (Q99607 whole entry): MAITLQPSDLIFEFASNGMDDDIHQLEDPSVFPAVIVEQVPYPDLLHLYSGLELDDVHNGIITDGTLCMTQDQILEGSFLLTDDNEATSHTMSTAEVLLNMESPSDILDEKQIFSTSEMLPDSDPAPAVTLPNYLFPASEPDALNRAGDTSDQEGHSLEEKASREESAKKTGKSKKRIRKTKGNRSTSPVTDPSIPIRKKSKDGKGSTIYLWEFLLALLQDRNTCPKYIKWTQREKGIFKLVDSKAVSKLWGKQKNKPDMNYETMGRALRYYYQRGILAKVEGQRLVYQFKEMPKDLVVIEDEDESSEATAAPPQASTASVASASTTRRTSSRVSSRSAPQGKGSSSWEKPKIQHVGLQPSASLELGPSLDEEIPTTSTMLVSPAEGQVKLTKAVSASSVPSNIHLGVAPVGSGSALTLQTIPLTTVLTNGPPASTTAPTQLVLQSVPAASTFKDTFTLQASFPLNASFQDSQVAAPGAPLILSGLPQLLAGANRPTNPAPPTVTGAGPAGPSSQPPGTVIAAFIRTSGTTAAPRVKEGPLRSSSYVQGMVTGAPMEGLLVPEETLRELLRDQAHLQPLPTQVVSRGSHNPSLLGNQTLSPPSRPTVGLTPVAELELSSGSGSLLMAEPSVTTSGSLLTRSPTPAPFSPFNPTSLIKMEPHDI
# Outline: as §1
# [6] = molecular target: T3, ELK4 (Homo sapiens, UniProt P28324-2 1-405); details: protein: recombinant; tags: N-terminal GST; dsDNA, one strand shown
# T3 sequence: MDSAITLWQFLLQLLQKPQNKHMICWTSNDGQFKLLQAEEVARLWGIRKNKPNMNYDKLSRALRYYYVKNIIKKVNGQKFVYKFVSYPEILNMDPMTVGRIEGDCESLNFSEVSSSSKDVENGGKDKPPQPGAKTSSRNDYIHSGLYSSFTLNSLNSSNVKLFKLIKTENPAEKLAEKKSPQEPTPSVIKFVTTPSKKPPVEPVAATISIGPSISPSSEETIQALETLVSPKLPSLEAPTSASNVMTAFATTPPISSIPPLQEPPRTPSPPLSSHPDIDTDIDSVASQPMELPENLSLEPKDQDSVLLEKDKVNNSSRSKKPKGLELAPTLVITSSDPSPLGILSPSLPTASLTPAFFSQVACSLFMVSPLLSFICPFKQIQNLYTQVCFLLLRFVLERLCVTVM
# Outline: as §1
# [7] = molecular target: T4, ETV2 (Homo sapiens, UniProt O00321 1-342); details: protein: recombinant; tags: N-terminal GST; dsDNA, one strand shown
# T4 sequence: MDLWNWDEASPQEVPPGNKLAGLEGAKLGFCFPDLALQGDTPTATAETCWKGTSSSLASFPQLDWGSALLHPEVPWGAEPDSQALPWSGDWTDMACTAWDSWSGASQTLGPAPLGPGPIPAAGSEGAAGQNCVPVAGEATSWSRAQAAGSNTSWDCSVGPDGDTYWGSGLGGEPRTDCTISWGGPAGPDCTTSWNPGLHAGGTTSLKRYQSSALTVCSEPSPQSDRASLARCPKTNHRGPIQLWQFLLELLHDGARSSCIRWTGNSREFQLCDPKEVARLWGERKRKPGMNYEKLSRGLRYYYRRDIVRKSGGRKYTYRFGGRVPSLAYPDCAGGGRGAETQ
# Outline: as §1
# [8] = molecular target: T5, ELF3 (Homo sapiens, UniProt P78545 1-371); details: protein: recombinant; tags: N-terminal GST; dsDNA, one strand shown
# T5 sequence: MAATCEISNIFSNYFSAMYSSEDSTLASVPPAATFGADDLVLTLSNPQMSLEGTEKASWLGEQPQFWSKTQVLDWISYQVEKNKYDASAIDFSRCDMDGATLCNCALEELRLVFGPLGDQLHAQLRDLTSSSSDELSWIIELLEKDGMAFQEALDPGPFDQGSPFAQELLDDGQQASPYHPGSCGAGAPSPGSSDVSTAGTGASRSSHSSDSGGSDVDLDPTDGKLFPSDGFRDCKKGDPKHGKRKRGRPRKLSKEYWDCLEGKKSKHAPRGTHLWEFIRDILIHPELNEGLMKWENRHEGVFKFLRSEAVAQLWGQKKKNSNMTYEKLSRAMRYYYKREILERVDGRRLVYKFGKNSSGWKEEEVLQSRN
# Outline: as §1
# [9] = molecular target: CRX (Homo sapiens, UniProt O43186 1-299); details: protein: recombinant; tags: N-terminal GST; dsDNA, one strand shown
# CRX, sequence (O43186 whole entry): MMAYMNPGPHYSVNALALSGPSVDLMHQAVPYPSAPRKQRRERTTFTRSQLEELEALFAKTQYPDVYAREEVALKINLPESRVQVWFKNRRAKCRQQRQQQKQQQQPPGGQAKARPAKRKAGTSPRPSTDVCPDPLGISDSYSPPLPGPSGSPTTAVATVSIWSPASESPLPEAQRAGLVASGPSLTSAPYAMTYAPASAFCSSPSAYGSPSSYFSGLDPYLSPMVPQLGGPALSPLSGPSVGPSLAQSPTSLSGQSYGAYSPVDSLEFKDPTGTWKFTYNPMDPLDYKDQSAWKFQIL
# Outline: as §1
# [10] = molecular target: ETV1 (Homo sapiens, UniProt P50549 1-477); details: protein: recombinant; tags: N-terminal GST; dsDNA, one strand shown
# ETV1, sequence (P50549 whole entry): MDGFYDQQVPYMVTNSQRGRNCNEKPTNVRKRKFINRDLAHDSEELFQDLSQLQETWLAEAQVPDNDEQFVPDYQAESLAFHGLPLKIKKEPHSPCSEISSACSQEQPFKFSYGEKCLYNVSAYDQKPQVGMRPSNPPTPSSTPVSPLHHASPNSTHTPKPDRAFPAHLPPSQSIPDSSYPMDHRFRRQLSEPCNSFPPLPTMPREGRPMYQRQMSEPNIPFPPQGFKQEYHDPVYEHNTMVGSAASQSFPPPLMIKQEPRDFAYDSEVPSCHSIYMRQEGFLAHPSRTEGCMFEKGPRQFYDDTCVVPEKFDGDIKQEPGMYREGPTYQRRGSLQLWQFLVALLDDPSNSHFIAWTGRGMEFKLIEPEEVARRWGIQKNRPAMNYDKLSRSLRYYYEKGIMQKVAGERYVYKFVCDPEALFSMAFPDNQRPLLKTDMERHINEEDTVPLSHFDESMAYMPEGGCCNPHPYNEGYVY
# Outline: as §1
# [11] = molecular target: T6, ERF (Homo sapiens, UniProt P50548 1-548); details: protein: recombinant; tags: N-terminal GST; dsDNA, one strand shown
# T6 sequence: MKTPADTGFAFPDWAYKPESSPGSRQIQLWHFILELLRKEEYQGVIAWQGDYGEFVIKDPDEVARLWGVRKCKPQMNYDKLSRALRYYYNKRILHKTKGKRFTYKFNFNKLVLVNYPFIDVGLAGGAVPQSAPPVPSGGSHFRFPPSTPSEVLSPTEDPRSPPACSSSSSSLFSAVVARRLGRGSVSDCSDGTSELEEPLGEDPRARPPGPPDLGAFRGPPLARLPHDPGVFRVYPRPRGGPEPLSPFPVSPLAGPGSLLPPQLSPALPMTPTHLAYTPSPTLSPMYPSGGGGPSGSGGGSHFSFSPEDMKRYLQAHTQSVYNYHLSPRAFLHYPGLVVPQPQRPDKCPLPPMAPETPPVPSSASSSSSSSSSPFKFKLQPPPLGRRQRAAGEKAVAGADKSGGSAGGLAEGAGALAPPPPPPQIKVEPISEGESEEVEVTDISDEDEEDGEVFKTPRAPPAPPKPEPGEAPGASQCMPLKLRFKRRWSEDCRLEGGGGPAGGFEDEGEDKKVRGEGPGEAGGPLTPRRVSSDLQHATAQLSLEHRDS
# Outline: as §1
# [12] = molecular target: T7, ETV3L (Homo sapiens, UniProt Q6ZN32 1-361); details: protein: recombinant; tags: N-terminal GST; dsDNA, one strand shown
# T7 sequence: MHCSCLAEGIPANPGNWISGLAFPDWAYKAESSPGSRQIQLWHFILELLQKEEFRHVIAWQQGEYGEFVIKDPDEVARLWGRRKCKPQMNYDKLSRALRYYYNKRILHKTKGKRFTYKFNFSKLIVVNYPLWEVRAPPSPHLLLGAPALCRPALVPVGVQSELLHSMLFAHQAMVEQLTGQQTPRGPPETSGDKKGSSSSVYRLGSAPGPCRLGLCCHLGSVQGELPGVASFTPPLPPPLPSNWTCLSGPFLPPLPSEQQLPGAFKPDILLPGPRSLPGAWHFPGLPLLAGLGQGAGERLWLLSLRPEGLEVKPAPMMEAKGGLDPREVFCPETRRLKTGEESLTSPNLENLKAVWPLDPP
# Outline: as §1
# [13] = molecular target: T8, ETS2 (Homo sapiens, UniProt P15036 1-469); details: protein: recombinant; tags: N-terminal GST; dsDNA, one strand shown
# T8 sequence: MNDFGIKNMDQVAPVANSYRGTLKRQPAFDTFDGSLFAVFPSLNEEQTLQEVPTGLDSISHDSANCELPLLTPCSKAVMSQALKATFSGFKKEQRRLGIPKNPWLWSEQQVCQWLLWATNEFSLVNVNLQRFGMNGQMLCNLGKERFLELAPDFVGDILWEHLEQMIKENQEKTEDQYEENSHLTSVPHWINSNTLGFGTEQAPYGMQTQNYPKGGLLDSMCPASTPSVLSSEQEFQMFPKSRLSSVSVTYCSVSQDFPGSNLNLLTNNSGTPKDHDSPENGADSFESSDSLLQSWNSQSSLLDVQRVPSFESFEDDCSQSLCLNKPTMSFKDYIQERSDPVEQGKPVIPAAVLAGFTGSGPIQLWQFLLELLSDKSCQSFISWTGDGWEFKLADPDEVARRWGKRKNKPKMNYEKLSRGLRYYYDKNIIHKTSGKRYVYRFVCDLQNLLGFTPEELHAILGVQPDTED
# Outline: as §1
# [14] = molecular target: T9, SPDEF (Homo sapiens, UniProt O95238 1-335); details: protein: recombinant; tags: N-terminal GST; dsDNA, one strand shown
# T9 sequence: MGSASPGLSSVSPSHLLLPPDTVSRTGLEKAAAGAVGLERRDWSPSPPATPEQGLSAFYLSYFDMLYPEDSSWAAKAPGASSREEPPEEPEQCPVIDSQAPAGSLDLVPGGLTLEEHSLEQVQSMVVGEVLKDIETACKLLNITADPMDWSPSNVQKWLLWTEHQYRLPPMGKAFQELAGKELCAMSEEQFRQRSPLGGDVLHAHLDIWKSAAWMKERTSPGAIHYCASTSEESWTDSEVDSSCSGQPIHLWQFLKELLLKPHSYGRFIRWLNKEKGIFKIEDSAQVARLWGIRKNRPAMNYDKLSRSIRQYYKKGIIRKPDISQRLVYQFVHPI
# Outline: as §1
# [15] = molecular target: T10, ETV7 (Homo sapiens, UniProt Q9Y603 1-341); details: protein: recombinant; tags: N-terminal GST; dsDNA, one strand shown
# T10 sequence: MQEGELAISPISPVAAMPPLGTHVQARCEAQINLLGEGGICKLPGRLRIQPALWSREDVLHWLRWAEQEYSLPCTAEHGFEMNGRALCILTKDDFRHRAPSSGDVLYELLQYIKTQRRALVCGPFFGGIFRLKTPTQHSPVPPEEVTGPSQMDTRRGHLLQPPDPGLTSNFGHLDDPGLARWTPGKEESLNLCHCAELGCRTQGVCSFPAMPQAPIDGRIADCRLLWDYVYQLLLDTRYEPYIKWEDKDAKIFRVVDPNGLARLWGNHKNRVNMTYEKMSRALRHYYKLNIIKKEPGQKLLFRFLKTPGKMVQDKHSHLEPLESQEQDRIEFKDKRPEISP
# Outline: as §1
# [16] = molecular target: T11, ELF5 (Homo sapiens, UniProt Q9UKW6-2 1-255); details: protein: recombinant; tags: N-terminal GST; dsDNA, one strand shown
# T11 sequence: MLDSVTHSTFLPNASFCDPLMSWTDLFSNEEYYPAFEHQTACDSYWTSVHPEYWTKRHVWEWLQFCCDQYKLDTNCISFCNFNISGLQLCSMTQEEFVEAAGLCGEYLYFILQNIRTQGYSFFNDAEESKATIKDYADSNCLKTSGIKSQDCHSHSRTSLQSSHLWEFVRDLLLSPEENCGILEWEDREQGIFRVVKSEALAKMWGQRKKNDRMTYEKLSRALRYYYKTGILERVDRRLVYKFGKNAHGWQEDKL
# Outline: as §1
# [17] = molecular target: T12, ETV3 (Homo sapiens, UniProt P41162-2 1-143); details: protein: recombinant; tags: N-terminal GST; dsDNA, one strand shown
# T12 sequence: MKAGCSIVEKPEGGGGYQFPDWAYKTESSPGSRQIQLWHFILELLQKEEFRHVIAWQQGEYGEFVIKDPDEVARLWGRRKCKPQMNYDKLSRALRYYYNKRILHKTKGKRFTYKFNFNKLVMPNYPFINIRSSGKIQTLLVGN
# Outline: as §1
# [18] = molecular target: ETV6 (Homo sapiens, UniProt P41212 1-452); details: protein: recombinant; tags: N-terminal GST; dsDNA, one strand shown
# ETV6, sequence (P41212 whole entry): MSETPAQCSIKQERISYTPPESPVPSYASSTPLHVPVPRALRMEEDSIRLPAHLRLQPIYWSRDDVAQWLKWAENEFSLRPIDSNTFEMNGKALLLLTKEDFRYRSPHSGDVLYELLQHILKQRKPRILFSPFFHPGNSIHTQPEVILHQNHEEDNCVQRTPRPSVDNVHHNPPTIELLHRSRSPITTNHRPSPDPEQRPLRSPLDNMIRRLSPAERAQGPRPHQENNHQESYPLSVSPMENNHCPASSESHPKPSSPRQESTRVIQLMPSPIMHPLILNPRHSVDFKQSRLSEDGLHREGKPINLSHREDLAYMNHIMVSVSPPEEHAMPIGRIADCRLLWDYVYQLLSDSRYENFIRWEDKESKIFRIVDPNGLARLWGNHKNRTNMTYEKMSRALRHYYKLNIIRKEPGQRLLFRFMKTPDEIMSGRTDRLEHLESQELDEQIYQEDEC
# Outline: as §1
sequence,measurement,setting,value
AATTAA,binding signal,[1],"1.14 fold enrichment (6-mer frequency, TF over GST control)"
same,binding signal,[2],"1.29 fold enrichment (6-mer frequency, TF over GST control)"
same,binding signal,[3],"1.74 fold enrichment (6-mer frequency, TF over GST control)"
same,binding signal,[4],"1.24 fold enrichment (6-mer frequency, TF over GST control)"
same,binding signal,[5],"1.26 fold enrichment (6-mer frequency, TF over GST control)"
same,binding signal,[6],"1.26 fold enrichment (6-mer frequency, TF over GST control)"
same,binding signal,[7],"1.2 fold enrichment (6-mer frequency, TF over GST control)"
same,binding signal,[8],"1.24 fold enrichment (6-mer frequency, TF over GST control)"
same,binding signal,[9],"2.5 fold enrichment (6-mer frequency, TF over GST control)"
same,binding signal,[10],"1.26 fold enrichment (6-mer frequency, TF over GST control)"
same,binding signal,[11],"1.31 fold enrichment (6-mer frequency, TF over GST control)"
same,binding signal,[12],"1.2 fold enrichment (6-mer frequency, TF over GST control)"
same,binding signal,[13],"1.24 fold enrichment (6-mer frequency, TF over GST control)"
same,binding signal,[14],"1.17 fold enrichment (6-mer frequency, TF over GST control)"
same,binding signal,[15],"1.2 fold enrichment (6-mer frequency, TF over GST control)"
same,binding signal,[16],"1.23 fold enrichment (6-mer frequency, TF over GST control)"
same,binding signal,[17],"1.25 fold enrichment (6-mer frequency, TF over GST control)"
same,binding signal,[18],"1.32 fold enrichment (6-mer frequency, TF over GST control)"
